According to PubChem BioAssay AID504465 (National Center for Advancing Translational Sciences (NCATS), 2011):
The campaign covered roughly 2,100 compounds. About 210 (10%) were called active. Inconclusive results (about 53%) are left out. The list shows a part of the results. Values without a mark were called inactive. Calls follow the shape of the dose curve; as a rule, active = well fitted inhibition curve with a large enough effect; inconclusive = small, poorly fitted or top-dose-only effect, or effect the other way; inactive = no such curve, though single readings can be large or run the other way.

experiment: IN Cell qHTS Assay for Inhibitors of the mTORC1 Signaling Pathway in MEF (Tsc2-/-, p53-/-) Cells: Sytravon; conditions: phospho-rpS6 immunofluorescence, 24 h; series mostly up to 38.3 µM; activity, negative = inhibition: at the top concentration; also: nearly all actives have a fitted effect of over 60% in size;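 as to activity, negative = inhibition: plate controls were DMSO wells for no effect and 7.5 nM rapamycin full pathway inhibition for full effect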
Summary of the method: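 Tsc2-/-, p53-/- MEFs (empty-vector) treated with compound 24 h at 37 degree Celsius, then fixed and stained for phospho-rpS6 Ser235/236 (Alexa-488) plus Hoechst. Reported as % positive cells, thresholds set against 7.5 nM rapamycin and DMSO wells.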
Potency is read from the fitted curve at half-maximal effect.

Row | SMILES | activity, negative = inhibition [%] | Potency
1 | COc1cccc(Nc2sc(C(=O)c3ccc(F)cc3)c(N)c2C(=O)NCc2ccc(C)cc2)c1 | 0 | –
2 | COc1cc(C(=O)N2CCc3c([nH]c4ccccc34)C2c2ccc(C)cc2)cc(OC)c1OC (centres undefined) | -41.5 | –
3 | COc1ccc(CCNC(=O)c2cc3n(n2)CCCN(Cc2ccc(C)cc2)C3=O)cc1OC | -1.23 | –
4 | Cc1cccc(C2C=C(c3ccc(C)c(C)c3)Nc3nnnn32)c1 (centres undefined) | 0 | –
5 | Clc1ccc(-n2ncc3c(NC4CCCC4)ncnc32)cc1 | 6.25 | –
6 | Cc1cc(C)cc(NC(=O)C(=O)NCC(c2ccc3c(c2)OCO3)N2CCN(C)CC2)c1 (centres undefined) | 3.7 | –
7 | CCc1ccc(NC(=O)C2CCCN(S(=O)(=O)c3c(C)noc3/C=C/N(C)C)C2)cc1 (centres undefined) | -15.8 | –
8 | Cc1ccc(NC(=O)C2CCCN(S(=O)(=O)c3ccc4c(c3)CCCC(=O)N4)C2)cc1Cl (centres undefined) | 1.08 | –
9 | O=C(c1cc(-c2cccc(Cl)c2)on1)N1CCN(c2ccccc2)CC1 | 2.27 | –
10 | CCOC(=O)c1c(NC(=O)c2ccc(S(=O)(=O)N3CCC(C)CC3)cc2)sc2c1CCN(CC)C2 | 6.25 | –
11 | Clc1cccc(-n2ncc3c(NC4CCCCC4)ncnc32)c1 | 6.25 | –
12 | Cc1ccc(NC(=O)c2cc(S(=O)(=O)N3CCCCCC3)ccc2F)cc1F | 6.25 | –
13 | CCOC(=O)c1cc(S(=O)(=O)NCc2ccc(OC)cc2)[nH]n1 | -9.55 | –
14 | Cc1c2cnn(CC(=O)NCc3ccccc3)c(=O)c2c(C)n1Cc1cccc(Cl)c1 | -19.8 | –
15 | Oc1cccc(Nc2nc(-c3ccccc3)nc3ccccc23)c1 | 14.6 | –
16 | Cc1ccc(-c2nc(S(=O)(=O)c3ccc(C)cc3)c(N3CCN(c4ccccc4)CC3)o2)cc1 | 1.43 | –
17 | COc1ccc(Cn2c(C(=O)O)c(CNCCc3cccs3)c3ccc(OC)cc32)cc1 | -23.6 | –
18 | Cc1ccc(-n2ncc(C(=O)NCc3cccs3)c2C2CCN(C(=O)OC(C)(C)C)CC2)cc1C | -5.66 | –
19 | Cc1ccc(CSc2oc(-c3ccco3)nc2S(=O)(=O)c2ccc(Cl)cc2)cc1 | 9.59 | –
20 | CCN1CCN(CCCNC(=O)c2cc3c(s2)-c2c(C)cccc2OC3)CC1 | – | 14.7 µM (active)
21 | O=C(Nc1cccs1)Nc1cc(C(F)(F)F)ccc1Cl | – | 9.27 µM (active)
22 | COc1ccccc1C(=O)OCc1cc(=O)n2nc(C3CC3)sc2n1 | 0.274 | –
23 | CCN1CCN(c2cc(C)c3cc(NC(=O)/C=C/c4ccc(C)cc4)ccc3n2)CC1 | – | 5.21 µM (active)
24 | CC1C(=O)Nc2ccc(S(=O)(=O)Nc3ccccc3Br)cc2NC1=O (centres undefined) | -11.9 | –
25 | Cc1ccc2occ(CC(=O)Nc3ccc(Cl)c(C(F)(F)F)c3)c2c1 | – | 13.1 µM (active)

Row | SMILES | activity, negative = inhibition [%] | Potency
26 | Cc1ccc(C)c(CN2CCC(CNC(=O)Nc3ccc(Br)cc3F)CC2)c1 | – | 14.7 µM (active)
27 | CN1CCc2c(sc(NC(=O)CSc3ccc(F)cc3)c2-c2nc3ccccc3s2)C1 | -2.19 | –
28 | Cc1ccc(OCCn2c(CNc3cccc(C)c3)nc3ccccc32)cc1 | 3.56 | –
29 | CC1C(=O)N2CCCc3cc(S(=O)(=O)Nc4ccc(Br)cc4F)cc1c32 (centres undefined) | – | 14.7 µM (active)
30 | CC(C)Cc1cc(C(=O)NCc2ccc(Cl)cc2)no1 | 24.7 | –
31 | Cc1ccc(S(=O)(=O)c2nc(-c3cccs3)oc2SCC(=O)Nc2cc(C)cc(C)c2)cc1 | – | 16.5 µM (active)
32 | COc1ccc(CNC(=O)C2CCC(CNS(=O)(=O)c3cccs3)CC2)cc1 (centres undefined) | 21.6 | –
33 | COc1cc(NC(=O)Cn2nc(C(F)(F)F)c3c2CCCC3)c(OC)cc1Cl | -24 | –
34 | Cc1ccc(NC(=O)c2nc(S(=O)(=O)Cc3cccc(C)c3)ncc2Cl)cc1 | – | 6.56 µM (active)
35 | Cc1ccc(CN2C(=O)C(O)(c3c(C)[nH]c4ccccc34)c3ccccc32)cc1 (centres undefined) | -20.6 | –
36 | O=C1c2[nH]nc(-c3ccccc3O)c2C(c2ccc(Cl)cc2)N1Cc1ccco1 (centres undefined) | -21.5 | –
37 | COc1ccc(Cl)cc1NC(=O)CCn1nc(C)cc1C | 0.892 | –
38 | CC(C)c1ccc(NC(=O)C2Cc3ccccc3N2C(=O)c2ccccc2)cc1 (centres undefined) | -4.76 | –
39 | CCc1ccc(Oc2nc3c(C)cccn3c(=O)c2/C=C(\C#N)c2nc3ccccc3[nH]2)cc1 | -94.3 | –
40 | COc1ccc(CCNC(=O)CCn2c(=O)c3ccccc3n(Cc3ccccc3C)c2=O)cc1OC | 11.2 | –
41 | Cc1cc(Cl)ccc1NC(=O)C1CCCN1S(=O)(=O)c1ccc2c(c1)CCCC(=O)N2 (centres undefined) | -0.811 | –
42 | CCc1ccc(-n2nc(C)c3c(C(=O)Nc4cc(OC)cc(OC)c4)cc(C)nc32)cc1 | -0.926 | –
43 | CCc1ccc(NC(=O)C2CCC(CNS(=O)(=O)c3ccc4c(c3)CC(C)N4C(C)=O)CC2)cc1 (centres undefined) | 0.227 | –
44 | Cc1ccc2[nH]c(=O)c3cc(C(=O)NCCCN4CCC(C)CC4)sc3c2c1 | – | 5.85 µM (active)
45 | COc1ccc(NS(=O)(=O)c2ccc3c(c2)CCCN3C(=O)C2CCC2)cc1OC | -4.59 | –
46 | COc1ccc(Nc2c3c(nc4ccc(NC(=O)/C=C/c5cc(OC)c(OC)c(OC)c5)cc24)CCCC3)cc1OC | – | 1.47 µM (active)
47 | Cc1cccc(-c2noc(CNC(=O)c3ccc(C)cc3C)n2)c1 | -7.27 | –
48 | Cc1ccccc1NC(=O)Cn1c(=O)n(-c2ccc(CC(=O)NCC3CCCO3)cc2)c(=O)c2ccccc21 (centres undefined) | 7.61 | –
49 | CCCN(CCC)CCCNC(=O)c1cc2c(-c3ccc(Cl)cc3)nn(C)c2s1 | – | 2.61 µM (active)
50 | CCOc1cc(CNC(=O)c2ccc(C)c(NC(=O)c3nsc4ccccc34)c2)ccc1OC | -1.04 | –

Row | SMILES | activity, negative = inhibition [%] | Potency
51 | COc1ccc(C(=O)NCC(c2ccc(Cl)cc2)N2CCCCC2)cc1 (centres undefined) | -16.4 | –
52 | CCc1ccc(NC(=O)c2ccc(F)c(S(=O)(=O)NCc3ccc(Cl)c(Cl)c3)c2)cc1 | 6.25 | –
53 | CCCCc1ccc(C(=O)Nc2ccc3nc(N4CCN(CC)CC4)cc(C)c3c2)cc1 | – | 2.61 µM (active)
54 | O=C(NCC1CCN(Cc2ccccc2Cl)CC1)c1cc2ccc3cccnc3c2[nH]1 | -19.1 | –
55 | Cc1ccc2nc3sc(C(=O)Nc4ccc(F)cc4)cc3cc2c1 | – | 2.33 µM (active)
56 | Cc1ccc(CN2CCCn3nc(C(=O)NCc4ccccc4Cl)cc3C2=O)cc1 | -6.67 | –
57 | Cc1ccccc1Cn1nnc2c(=O)[nH]c(C3CCN(C(=O)c4ccccc4Cl)CC3)nc21 | -11.3 | –
58 | COc1ccc(-c2ccc(CCC(=O)O)n2-c2cc(Cl)ccc2O)cc1 | -13.7 | –
59 | CN(C)S(=O)(=O)c1ccc(C(=O)Nc2ccc(-n3nncc3-c3ccccc3)cc2)cc1 | 6.25 | –
60 | CCCN1C(=O)c2[nH]nc(-c3ccccc3O)c2C1c1cccc(OCc2ccccc2)c1 (centres undefined) | -14.6 | –
61 | Cc1ccccc1CSCCNC(=O)C1CCN(S(=O)(=O)Cc2ccccc2)CC1 | -21.6 | –
62 | COc1ccc(CNCCC(c2ccc(C)cc2)c2ccco2)cc1 (centres undefined) | -100 | –
63 | COc1ccccc1NCc1cccn1-c1nnc(N2CCOCC2)s1 | -15 | –
64 | O=C(Nc1ccccc1F)c1nc(S(=O)(=O)Cc2ccccc2F)ncc1Cl | – | 2.33 µM (active)
65 | COC(=O)c1c(NC(=O)c2ccc(S(=O)(=O)N3CCCCC3)cc2)sc2c1CCN(C)C2 | -14 | –
66 | Cc1ccc(NC(=O)c2ccc(F)c(S(=O)(=O)NCCc3ccccc3)c2)cc1F | 6.25 | –
67 | CCOc1ccc(N(C(=O)Cn2nnc3ccccc32)C(C(=O)NCc2ccccc2)c2ccc(OC)cc2)cc1 (centres undefined) | -3.48 | –
68 | COC(=O)c1sc2cccc(F)c2c1S(=O)(=O)N1CCN(c2cccc(OC)c2)CC1 | 0.892 | –
69 | CCN(CC)CCNC(=O)c1cn(CCOC)c(=O)c2c1c1ccccc1n2C | 18.4 | –
70 | CCOc1ccccc1NC(=O)Cn1ccn(Cc2ccc(C)cc2)c(=O)c1=O | -8.7 | –
71 | CCCS(=O)(=O)N1CC(=O)N(c2ccccc2C)C(C)(C(=O)NC2CCCC2)C1 (centres undefined) | -15 | –
72 | Cc1cc(C)c(NC(=O)Cn2c(=O)n(Cc3ccc(C(=O)NCc4ccc5c(c4)OCO5)cc3)c(=O)c3ccccc32)c(C)c1 | – | 4.14 µM (active)
73 | CCCOc1ccc(Oc2nc(NCC(C)C)nc(N(C)C)n2)nn1 | -11.8 | –
74 | O=C(CC1(O)C(=O)N(Cc2ccccc2)c2ccc(Br)cc21)c1ccccc1 (centres undefined) | – | 16.5 µM (active)
75 | O=C1C(Nc2ccccc2)=CC(c2ccc(Br)cc2)N1c1ccccc1 (centres undefined) | -8.7 | –

Row | SMILES | activity, negative = inhibition [%] | Potency
76 | Cc1ccc(NC(=O)c2c(C)oc3ccc(O)c(CN4CCCCC4)c23)c(C)c1 | -4.63 | –
77 | CSc1cccc(Nc2cc(C(=O)NCCCN(Cc3ccccc3)C(C)C)c3ccccc3n2)c1 | 0 | –
78 | COc1ccc(C(=O)CC2(O)C(=O)N(Cc3cccc(C(F)(F)F)c3)c3ccccc32)cc1 (centres undefined) | – | 4.65 µM (active)
79 | COc1ccc(Cl)cc1NC(=O)c1c(NCc2cccs2)sc2c1CCC(C)C2 (centres undefined) | 0 | –
80 | COc1ccc(Cn2c(C(=O)O)c(CNCc3ccccc3F)c3ccc(OC)cc32)cc1 | -12.4 | –
81 | COc1ccc(NC(=O)CSc2nc(-c3ccco3)cc(C(F)(F)F)n2)cc1Cl | -5 | –
82 | CCCCOc1cccc(C2c3c(-c4cc(C)ccc4O)n[nH]c3C(=O)N2CCOC)c1 (centres undefined) | -12.8 | –
83 | CC(C)Oc1ccc(CNC(=O)CCn2c(=O)c3cccn3c3ccc(F)cc32)cc1 | -9.57 | –
84 | Cc1cccc(CC(=O)Nc2ccc3nc(N4CCC(C)CC4)cc(C)c3c2)c1 | -2.59 | –
85 | COc1ccc(-n2c(=O)c3ccc(C(=O)NCc4ccc(C)cc4)cc3n(CC(=O)Nc3ccc(F)cc3)c2=O)cc1 | – | 14.7 µM (active)
86 | CCC1(C)CC(=O)c2c(ccc3oc(C(=O)NCc4ccccc4)c(C)c23)O1 (centres undefined) | -8.68 | –
87 | O=C(Nc1ccc(C(F)(F)F)cc1)c1cc(S(=O)(=O)NC2CCCCCC2)ccc1F | 6.25 | –
88 | Cc1ccc(C2c3c(-c4cc(C)ccc4O)n[nH]c3C(=O)N2Cc2ccco2)cc1 (centres undefined) | -28.4 | –
89 | COc1ccc(NC(=O)CCc2nc3c(C)nn(-c4ccc(C)cc4)c3n(C)c2=O)cc1 | -1.68 | –
90 | Cc1cccc(NC(=O)CSc2nc3ccccc3c3nc(CCn4cncc4C)nn23)c1 | -11.5 | –
91 | COc1ccc(S(=O)(=O)N(Cc2nc(-c3cccc(C)c3)no2)C2CCCCC2)cc1 | -8.71 | –
92 | CCOc1ccc(CNC(=O)CCCc2cn(C)c3ccccc23)cc1OC | 6.25 | –
93 | COc1cc2cc(CNc3ccc(C)cc3)c(=O)n(CC(=O)Nc3ccc(F)cc3F)c2cc1OC | -16.6 | –
94 | COc1ccccc1Cc1nc2ccccc2nc1SCC(=O)N1CCCCC1 | -12.5 | –
95 | COc1ccc(CNC(=O)c2cc(-c3ccc(OC)c(OC)c3)nc3n[nH]c(-c4ccc(C)cc4)c23)cc1 | – | 14.7 µM (active)
96 | Cc1cccc(NC(=O)c2ccc(F)c(S(=O)(=O)NCc3ccc4c(c3)OCO4)c2)c1 | 6.25 | –
97 | COc1cc(Nc2nc(SCC(=O)c3ccc(Cl)c(Cl)c3)nc3ccccc23)cc(OC)c1 | -6.06 | –
98 | CN(CCCNC(=O)c1cc2c(Cl)nc3ccccc3c2s1)Cc1ccccc1 | – | 18.5 µM (active)
99 | CCOC(=O)CSc1nc(-c2ccccc2)cc(C(F)(F)F)c1C#N | – | 9.27 µM (active)
